Experimental data taken from PubChem BioAssay AID2326 (National Center for Advancing Translational Sciences (NCATS), 2010).
The campaign covered roughly 270,000 compounds. About 1,100 (0.41%) were called active. Where a call stands in place of a potency, no number is given. Another 3% or so got no clear call; they are omitted. This is one part of a sample in which actives are shown more often than they occur. Calls follow the shape of the full dose curve.

assay: qHTS Assay for Inhibitors of Influenza NS1 Protein Function; conditions: series mostly up to 46.1 µM; also: actives are rising curves; nearly all actives have a fitted effect of over 50% in size
Text: NIH Chemical Genomics Center [NCGC]
NIH Molecular Libraries Probe Centers Network [MLPCN]
Assay Submitter (PI): Daniel Engel
Influenza is a world-wide public health problem and emerging forms of the virus have the potential to cause a pandemic of equal or greater magnitude to the outbreaks recorded in 1918, 1957 or 1968. Vaccine development is proceeding and there also exist two classes of anti-influenza compounds. However these therapeutic modalities are neither fully effective nor widely enough available to fulfill global needs. In addition their potential usefulness against newly emergent strains is not known. Efforts are needed to develop novel agents against influenza virus, including broad-spectrum agents. Identification of small molecules that inhibit NS1 function either directly or by interfering with specific cellular pathways may be a key to increasing our defense against the virus.
We have miniaturized and optimized a cell based assay in which NS1 from influenza A is expressed in the budding yeast S. cerevisiae. NS1 is a multi-functional protein that counters the host innate immune response and facilitates viral versus cellular gene expression. Expression of NS1 causes a pronounced slow growth phenotype in yeast due to its intrinsic molecular activities. Small molecules that suppress the slow growth phenotype can be identified by a straightforward growth recovery assay using optical density (OD) as the measurement. The same yeast strain not expressing NS1 was used as positive control in the yeast growth recovery assay.
The yeast S. cerevisiae control and NS1 expressing cells were kindly supplied by laboratory of Dr. Daniel Engel, University of Virginia. Yeast starter cultures were stored in single use aliquots at -80C.
1. Yeast culture medium per liter: 1.2 g Yeast Nitrogen Base (w/out amino acids and Ammonium Sulphate), 5.0g Ammonium Sulphate, 0.77g -URA DO (drop-out) Supplement, adjust pH to 6.0. Adjust to 2% glucose prior to inoculating with yeast.
2. Yeast assay medium: 1.2 g Yeast Nitrogen Base (w/out amino acids and Ammonium Sulphate), 5.0g Ammonium Sulphate, 0.77g -URA DO (drop-out) Supplement, adjust pH to 6.0. Adjust to 2% D-galactose prior to inoculating with yeast.
1. Inoculate 100 mls of yeast culture medium with 1 ml of frozen yeast aliquote. Incubate overnight at 30C, 250RPM.
2. Harvest overnight culture at 4000 RPM and wash pellet with 15 mls H2O 3x.
3. Re-suspend washed pellet in 10 mls of yeast assay medium.
4. Prepare a 1:100 dilution of re-suspended culture in yeast assay medium.
5. Dispense 3.5 ul per well of reagents in step 4 in columns 2-48 in a black clear bottom 1536 well plate.
6. Dispense 3.5 ul per well of yeast assay medium in column 1 only.
7. Transfer 23 nl of compound per well.
8. Dispense 3.5 ul per well of yeast assay medium in columns 1-48.
9. Read plate using Viewlux protocol for optical density 600 (OD600) using excitation filter 600nm.
Potency is read from the fitted curve at half-maximal effect.

Question: Which Potency does the source give for `CSc1nccc(NC(=O)c2ccc(C(C)(C)C)cc2)n1` here?
Answer: inactive

Question: For `COc1ccccc1Cn1c(CO)nc2ccccc21`, which Potency is on record?
Answer: inactive

Question: For `COCCCNc1nc2c(-c3cccc(C)c3)nnn2c2ccc(Cl)cc12`, which Potency is on record?
Answer: inactive

Question: Which Potency does the source give for `O=C(Nc1nnc(C2=COCCO2)o1)c1ccc([N+](=O)[O-])s1` here?
Answer: inactive

Question: With `CCOc1ccccc1/C=N/Nc1nc2ccccc2o1` as the molecule, how does the Potency read?
Answer: inactive

Question: With `O=C(CC1N=C2c3ccccc3N=C(SCc3ccccc3Cl)N2C1=O)NCc1ccco1` (configuration not stated) as the molecule, how does the Potency read?
Answer: inactive

Question: Which Potency does the source give for `O=C(O)CC(CC(=O)N1CCOCC1)c1ccccc1` (configuration not stated) here?
Answer: inactive

Question: Which Potency does the source give for `COc1cc2c(cc1NC(=O)CN1CCN(S(=O)(=O)c3ccc(F)cc3)CC1)oc1ccccc12` here?
Answer: 5.62 µM (active)

Question: With `COC(=O)[C@H](C)[C@H]1C[C@]1(C)[C@H](NC(=O)OCc1ccccc1)c1ccccc1` as the molecule, how does the Potency read?
Answer: inactive

Question: For `COc1ccc(C(=O)CC(=O)c2ccc(C)cc2)c(O)c1`, which Potency is on record?
Answer: inactive

Question: For `Cc1ccc(-n2c(SCC(=O)NCCC3=CCCCC3)nc3n[nH]c(C)c3c2=N)cc1Cl`, which Potency is on record?
Answer: inactive

Question: For `CCc1ccc(C(=O)OCC(=O)Nc2cccc(S(=O)(=O)NC3=NCCCCC3)c2)cc1`, which Potency is on record?
Answer: inactive

Question: For `COCn1c(COc2ccccc2)nc2ccccc21`, which Potency is on record?
Answer: inactive

Question: For `O=C1/C(=C/c2ccc(F)cc2)SC(=S)N1CCCC(=O)N1CCCCC1CCO` (configuration not stated), which Potency is on record?
Answer: inactive

Question: For `COC(=O)CN1C(=O)C(C)(C)Oc2ccc(C(=O)Nc3cccc(OC)c3)cc21`, which Potency is on record?
Answer: inactive

Question: Which Potency does the source give for `CCCn1c(=N)n(CC(=O)c2ccc(Cl)c(Cl)c2)c2ccccc21` here?
Answer: inactive

Question: With `O=S(=O)(c1ccc(OCC(O)CN2CCN(c3ccccc3Cl)CC2)cc1)N1CCOCC1` (configuration not stated) as the molecule, how does the Potency read?
Answer: 1.26 µM (active)

Question: Which Potency does the source give for `Cc1cc(Br)ccc1NC(=S)NC1CCCC1` here?
Answer: inactive

Question: For `CCCOC1CCCN(C(=O)c2cc(COc3cncc(Cl)c3)on2)C1` (configuration not stated), which Potency is on record?
Answer: inactive

Question: With `COc1ccc(-c2nc(CS(=O)CC(=O)NCc3ccccc3)c(C)o2)cc1OC` (configuration not stated) as the molecule, how does the Potency read?
Answer: inactive

Question: Which Potency does the source give for `COCCCNC(=S)N1CCN(c2nc(-c3cccc(OC)c3)cs2)CC1` here?
Answer: inactive

Question: Which Potency does the source give for `Cc1cccc(-n2c(SCC(=O)Nc3cccc(S(=O)(=O)NC4=NCCCCC4)c3)nc3ccccc3c2=O)c1C` here?
Answer: 22.4 µM (active)

Question: Which Potency does the source give for `O=S1(=O)CCOC[C@H](CC2CCCCC2)N1Cc1ccc(F)cc1` here?
Answer: inactive

Question: With `COc1ccc(C(=O)NC(=S)N2CCCCC2c2cccnc2)cc1OC` (configuration not stated) as the molecule, how does the Potency read?
Answer: inactive

Question: With `CCCCNC(=O)CSc1nc2n[nH]c(C)c2c(=N)n1-c1cccc(Cl)c1C` as the molecule, how does the Potency read?
Answer: inactive

Question: For `CC(=O)N1CCc2c(sc(NC(=O)CCS(=O)(=O)c3ccccc3)c2C#N)C1`, which Potency is on record?
Answer: inactive

Question: With `Cc1ccc(N(Cc2cc(=O)[nH]c3ccccc23)C(=O)CCl)cc1` as the molecule, how does the Potency read?
Answer: inactive

Question: Which Potency does the source give for `COc1ccc(Oc2cn[nH]c2-c2ccc(OC)cc2O)cc1` here?
Answer: inactive

Question: With `CC(=O)c1cccc(OCc2cc(C(=O)NC(C)Cc3cccnc3)no2)c1` (configuration not stated) as the molecule, how does the Potency read?
Answer: inactive

Question: Which Potency does the source give for `Cc1cc(=O)[nH]c(SCc2cccc(F)c2)n1` here?
Answer: inactive

Question: With `COc1ccc(S(=O)(=O)Nc2c(C)n(C)n(-c3ccccc3)c2=O)cc1` as the molecule, how does the Potency read?
Answer: 3.98 µM (active)

Question: With `O=C(N/N=C/c1ccccc1O)C1CCCC1` as the molecule, how does the Potency read?
Answer: inactive

Question: For `Cn1c(Cc2cccs2)nnc1SCC(=O)Nc1ccccc1`, which Potency is on record?
Answer: inactive

Question: For `O=C(CCS(=O)(=O)c1ccccc1)Nc1nc2c(s1)CCCC2`, which Potency is on record?
Answer: inactive

Question: With `Cc1c(C)n(Cc2ccc(Cl)cc2)c2ccc(C(=O)NCCCN3CCOCC3)cc12` as the molecule, how does the Potency read?
Answer: inactive

Question: With `Cc1ccc(NS(=O)(=O)c2ccc(-c3coc(C)n3)cc2)c(C)c1` as the molecule, how does the Potency read?
Answer: inactive

Question: With `CC(=O)Nc1ccc(OCC(O)CN2CCN(c3ccccc3Cl)CC2)cc1` (configuration not stated) as the molecule, how does the Potency read?
Answer: inactive

Question: Which Potency does the source give for `O=C(Nc1ccccc1)c1ccc2c(c1)OCCCO2` here?
Answer: inactive

Question: For `CC(C)n1c(COc2ccccc2)nc2ccccc21`, which Potency is on record?
Answer: inactive

Question: For `Cc1ccc(-c2csc(-c3c[nH]c4ccccc34)n2)cc1`, which Potency is on record?
Answer: inactive

Question: For `O=C(Cc1cc(=O)[nH][nH]1)N/N=C/c1ccccc1[N+](=O)[O-]`, which Potency is on record?
Answer: 8.91 µM (active)

Question: With `O=C(N/N=C/c1cccc(OCc2ccccc2)c1)c1ccc(Br)o1` as the molecule, how does the Potency read?
Answer: inactive

Question: Which Potency does the source give for `Clc1cccc(N=C2NN=C(c3ccc4c(c3)OCCO4)CS2)c1` here?
Answer: inactive

Question: Which Potency does the source give for `O=C(O)CC(Cn1cnnn1)c1ccccc1` (configuration not stated) here?
Answer: 8.91 µM (active)

Question: With `NC(=O)CSC1=Nc2ccccc2C2=NC(CCC(=O)NCc3ccc(F)cc3)C(=O)N12` (configuration not stated) as the molecule, how does the Potency read?
Answer: inactive

Question: For `CC(C)(C)c1ccc(SCCc2ccncc2)cc1`, which Potency is on record?
Answer: inactive

Question: Which Potency does the source give for `Cc1cccc(NC(=O)c2ccc3c(=O)n(CC4CCCO4)c(=S)[nH]c3c2)c1` (configuration not stated) here?
Answer: inactive

Question: With `NS(=O)(=O)c1cccc(NC(=O)CSc2nc3ccccc3n2-c2ccccc2)c1` as the molecule, how does the Potency read?
Answer: inactive

Question: Which Potency does the source give for `CCCc1[nH]nc2c1C(c1ccc(Br)s1)C(C#N)=C(N)O2` (configuration not stated) here?
Answer: 2.51 µM (active)

Question: With `COc1ccc(CCc2nc(-c3cccs3)no2)cc1` as the molecule, how does the Potency read?
Answer: inactive

Question: For `COc1ccc(/C=C2\SC(=O)N(CCC(=O)NC3CCS(=O)(=O)C3)C2=O)cc1` (configuration not stated), which Potency is on record?
Answer: inactive

Question: Which Potency does the source give for `COc1ccc(/C=C2\SC(=O)N(CCC(=O)NCCCn3ccnc3)C2=O)cc1` here?
Answer: inactive

Question: Which Potency does the source give for `O=C(CSc1ccc(-c2ccccn2)nn1)Nc1ccccc1` here?
Answer: inactive

Question: For `O=C(CSC1=Nc2ccccc2C2=NC(CC(=O)NCc3ccco3)C(=O)N12)NCc1ccco1` (configuration not stated), which Potency is on record?
Answer: 7.94 µM (active)

Question: Which Potency does the source give for `OC(COc1ccc2ccccc2c1)CN1CCOCC1` (configuration not stated) here?
Answer: inactive

Question: Which Potency does the source give for `Cc1nonc1C1CCCN1C(=O)c1cc(COc2cccc(C(F)(F)F)c2)on1` (configuration not stated) here?
Answer: inactive

Question: Which Potency does the source give for `O=S(=O)(NCc1ccc(Cl)cc1Cl)c1cccs1` here?
Answer: inactive

Question: For `O=C(Cc1ccc(Cl)cc1)NC(=S)Nc1ccccc1O`, which Potency is on record?
Answer: inactive

Question: For `CC(C(=O)NC1CCCCC1)N1C(=O)c2cccc3cccc1c23` (configuration not stated), which Potency is on record?
Answer: inactive

Question: With `Cc1cccnc1CC(C)NC(=O)c1cc(COc2cncc(Cl)c2)on1` (configuration not stated) as the molecule, how does the Potency read?
Answer: inactive

Question: For `CCc1ccccc1S(=O)(=O)Cc1ccc(C(=O)NCCc2ccccc2)o1`, which Potency is on record?
Answer: inactive

Question: Which Potency does the source give for `Cc1cccc(C(=O)NC(=S)N(C)C2CCCCC2)c1` here?
Answer: inactive

Question: With `Cn1c(CSCC(=O)Nc2ccccc2)nnc1SCc1ccccc1` as the molecule, how does the Potency read?
Answer: inactive

Question: Which Potency does the source give for `O=C(N/N=C\c1cc2c(cc1Cl)OCO2)c1ccc(Br)s1` here?
Answer: inactive

Question: Which Potency does the source give for `CCCc1[nH]nc2c1C(c1c(C)nn(-c3ccccc3)c1Cl)C(C#N)=C(N)O2` (configuration not stated) here?
Answer: inactive

Question: Which Potency does the source give for `COc1ccc(C(=O)CC(=O)C(=O)Nc2cc([N+](=O)[O-])ccc2OC)cc1` here?
Answer: inactive

Question: Which Potency does the source give for `CN1CCN(C(=O)COc2ccc(C(C)(C)C)cc2Br)CC1` here?
Answer: 3.98 µM (active)

Question: For `COc1ccccc1-c1noc(CSc2nc(C)cc(=O)[nH]2)n1`, which Potency is on record?
Answer: inactive

Question: Which Potency does the source give for `O=C(O)CC(c1ccccc1)n1cnnn1` (configuration not stated) here?
Answer: inactive

Question: Which Potency does the source give for `CCN(CC(=O)Nc1ccc(C)c(S(=O)(=O)N(C)C)c1)Cc1ccccc1` here?
Answer: inactive

Question: With `CC(C)c1ccc(OCC(=O)N2CCN(C)CC2)c(Br)c1` as the molecule, how does the Potency read?
Answer: inactive

Question: With `O=C(NC(=S)Nc1ccc(Cl)cc1Cl)C1CC1` as the molecule, how does the Potency read?
Answer: inactive
